KB-V1 MDR tox – KB-V1 MDR subline cytotoxicity; hit rate 3.4% among 400,000; Potency, µM (top dose mostly 46.1 µM), usual class: cytotoxic; KB-V1 MDR cells viability, CellTiter-Glo, 72 h; further: nearly all actives have a fitted effect of over 60% in size
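Luminescent ATP read-out (CellTiter-Glo, 10 min) measures survival of drug-selected KB-V1 MDR cells after 72 h, 37 degrees C compound exposure. Medium: phenol-red-free DMEM, 10% FBS. Values from fitted concentration-response curves.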
KCNH2 3.1 block – blocks the human KCNH2 3.1 channel isoform | activity change, % (tested at about 1.8 µM) | hit rate 0.95% among 340,000 | U2OS KCNH2 3.1, thallium flux FluxOr; active compounds read low | AID 720553;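 active means maximum activity change below -70%; inconclusive means maximum activity change from -70% to -50%; inactive means maximum activity change above -50%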;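 further: thallium influx rate constant from kinetic fluorescence after stimulation buffer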
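Virally transduced U2OS (3.1 isoform, 4 h infection in dark at RT) → overnight 37 C → FluxOr + Red40 in HBSS/HEPES, 45 min → stimulation buffer, 2 min kinetic read → rate constant vs DMSO controls.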
SW480 rerep – inducers of DNA re-replication in SW480 colon cancer cells; SW480 DNA re-replication, Hoechst DNA content imaging, 48 h; Potency, µM (top dose mostly 46.1 µM), usual class: activators; hit rate 1.8% among 340,000; AID 624297; further: nearly all actives have a fitted effect of over 55% in size
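Compounds, transferred as 23 nL by pin tool, were incubated with cells for 48 hr; DNA content per nucleus was then quantified by Hoechst staining and fluorescence plate imaging.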
KB-3-1 cytotox – KB-3-1 parental cell cytotoxicity | KB-3-1 viability, CellTiter-Glo ATP luminescence, 72 h | Potency, µM (doses to about 46.1 µM), most hits filed as cytotoxic | hit rate 1.4% among 400,000 | AID 1347075; further: nearly all actives have a fitted effect of over 60% in size
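Cytotoxicity measured as CellTiter-Glo luminescence after 72 h at 37 C. Compound titrations were pinned onto drug-naive KB-3-1 parental adenocarcinoma cells grown in DMEM with 10% FBS, and normalized data fitted to concentration-response curves.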
MCF10A rerep – inducers of DNA re-replication in MCF 10A breast cells | hit rate 2.9% among 350,000 | AID 624296 | Potency, µM (series often up to 46.1 µM), hits mostly activators | MCF 10A DNA re-replication, Hoechst nuclear intensity, 48 h; further: nearly all actives have a fitted effect of over 50% in size
KCNH2 WT inh – blocks the wildtype human KCNH2 potassium channel. U2OS, BacMam KCNH2, thallium flux FluxOr; active compounds read low. hit rate 0.37% among 340,000. activity change, % at 1.84 µM. Q12809;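 active means maximum activity change below -70%; inconclusive means maximum activity change between -70% and -50%; inactive means maximum activity change above -50%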
Target sequence (Q12809 whole entry, looked up): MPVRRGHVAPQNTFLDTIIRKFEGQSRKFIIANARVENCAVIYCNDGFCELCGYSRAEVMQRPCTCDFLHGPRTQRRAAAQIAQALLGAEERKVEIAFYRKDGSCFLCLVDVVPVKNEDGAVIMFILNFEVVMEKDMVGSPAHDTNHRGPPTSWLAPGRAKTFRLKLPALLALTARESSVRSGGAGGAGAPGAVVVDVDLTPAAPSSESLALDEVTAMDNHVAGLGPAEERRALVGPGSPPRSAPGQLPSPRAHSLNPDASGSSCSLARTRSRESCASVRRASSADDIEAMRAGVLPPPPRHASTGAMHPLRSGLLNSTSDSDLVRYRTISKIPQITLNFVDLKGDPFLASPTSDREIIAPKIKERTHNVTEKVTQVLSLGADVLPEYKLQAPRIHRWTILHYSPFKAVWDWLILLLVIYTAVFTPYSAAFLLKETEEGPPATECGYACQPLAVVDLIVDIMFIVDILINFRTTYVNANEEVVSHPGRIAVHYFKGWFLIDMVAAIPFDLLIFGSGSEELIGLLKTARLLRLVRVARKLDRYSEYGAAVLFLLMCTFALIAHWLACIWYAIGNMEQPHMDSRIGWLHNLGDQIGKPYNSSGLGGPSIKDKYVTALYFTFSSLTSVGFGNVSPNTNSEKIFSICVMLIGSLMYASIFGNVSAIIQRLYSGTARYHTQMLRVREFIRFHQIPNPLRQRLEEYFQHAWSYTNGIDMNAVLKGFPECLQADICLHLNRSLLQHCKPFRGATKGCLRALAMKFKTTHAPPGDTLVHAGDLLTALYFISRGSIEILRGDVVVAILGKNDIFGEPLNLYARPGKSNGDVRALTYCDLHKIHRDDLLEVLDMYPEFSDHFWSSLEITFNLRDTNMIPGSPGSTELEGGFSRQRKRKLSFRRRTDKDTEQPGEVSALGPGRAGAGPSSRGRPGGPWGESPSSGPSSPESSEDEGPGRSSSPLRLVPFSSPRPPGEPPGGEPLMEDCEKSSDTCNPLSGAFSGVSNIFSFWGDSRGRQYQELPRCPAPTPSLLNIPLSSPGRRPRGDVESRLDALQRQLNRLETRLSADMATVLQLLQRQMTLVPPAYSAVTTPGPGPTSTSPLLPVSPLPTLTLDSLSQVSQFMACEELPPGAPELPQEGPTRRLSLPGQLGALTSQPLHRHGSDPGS
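U2OS cells were transduced with wild-type KCNH2 virus (2.03 x 10^8 / mL) for 4 h at room temperature, then cultured overnight at 37 C. Thallium flux was read with FluxOr dye. Rate constants were normalized to DMSO controls.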
Large screens that a line does not name were inactive. Only some compounds are listed: those with a hit (about 7.6% of all), similar ones and a draw of the others. Unless noted, the call rests on the fitted dose curve; in most records, active means well fitted curve in the direction sought with a large enough effect; inconclusive means small, poorly fitted or top-dose-only effect, or another doubt; inactive means no such curve, though single readings can be large; an effect the other way counts as inactive or inconclusive.

Cc1cc(C)nc(N2CCCC(C(=O)NCc3cccs3)C2)n1 (stereo unspecified)	KB-V1 MDR tox 16.4µM
O=C(NCCc1ccccc1Cl)c1cc(COc2ccc(F)cc2F)on1	MCF10A rerep inconclusive
Cc1ccc(SCCc2cc[n+](CC(=O)c3ccccc3)cc2)cc1	none
Fc1ccc(Oc2nc(-c3ccccc3)nnc2C(F)(F)F)cc1	MCF10A rerep inconclusive
COc1ccc(/C=c2\s/c(=C\C(=O)C(C)(C)C)[nH]c2=O)cc1O	MCF10A rerep inconclusive
CC(=O)NC1=CC(=O)c2nonc2C1=O	KB-3-1 cytotox 5.2µM (no result: KCNH2 3.1 block, SW480 rerep, MCF10A rerep, KCNH2 WT inh)
COc1ccc(CCNC(=O)C23CCC(C)(C(=O)C2Br)C3(C)C)cc1OC (stereo unspecified)	none
CCN(Cc1ccccc1)S(=O)(=O)CCNC(=O)c1ccccc1	KB-V1 MDR tox 20.6µM
COc1ccc(-c2nc(-c3ccncc3)no2)cc1OC	none
CC1CN(C(=O)COC(=O)c2nn(-c3ccccc3)c(=O)c3ccccc23)CC(C)O1 (stereo unspecified)	SW480 rerep inconclusive (no result: KCNH2 WT inh)
Cc1ccsc1/C=N\Nc1cn[nH]c(=O)c1Cl	KB-V1 MDR tox 2.6µM, KB-3-1 cytotox 4.6µM, MCF10A rerep inconclusive
CC(=O)N1CCN(c2ccc(NC(=O)c3cccc([N+](=O)[O-])c3)cc2)CC1	none
COc1cccc(CNCC(O)(c2ccc(Cl)cc2)c2ccc(Cl)cc2)c1	KB-V1 MDR tox 15µM, SW480 rerep inconclusive, KB-3-1 cytotox inconclusive, MCF10A rerep inconclusive
COc1ccc(Nc2ncnc3onc(-c4ccc(Cl)cc4)c23)cc1Cl	KB-3-1 cytotox 10µM (no result: KCNH2 3.1 block, SW480 rerep, MCF10A rerep, KCNH2 WT inh)
CCN1C(Nc2ccccc2)=NC[C@@H]1Cc1ccccc1	KB-V1 MDR tox inconclusive, KCNH2 3.1 block -109.0
O=S(=O)(Nc1cccc2c1ccc1cccn12)c1cccs1	MCF10A rerep 14µM
Cc1cc(C)c(NC(=O)CSc2nc(=O)n(Cc3ccco3)c3c2CCC3)c(C)c1	none (no result: KCNH2 3.1 block, SW480 rerep, MCF10A rerep, KCNH2 WT inh)
CCOC(=O)c1sc(Nc2nc3c(F)cccc3s2)cc1C	SW480 rerep inconclusive, MCF10A rerep 21µM
Cc1cc(C)nc(N2CCCC(C(=O)NC(C)CCc3ccco3)C2)n1 (stereo unspecified)	KB-V1 MDR tox 10.3µM
Cc1ccc(-n2cc(CNCCc3cscn3)c(-c3ccc(F)cc3)n2)cc1	MCF10A rerep inconclusive
CCOC(=O)c1cccc(NC(=O)C2CCCN(c3nnc(N4CCCC4=O)s3)C2)c1 (stereo unspecified)	none
COc1ccc(C(=O)n2c(-c3ccco3)nc3ccccc32)cc1	KB-V1 MDR tox inconclusive, SW480 rerep 18µM, KB-3-1 cytotox inconclusive, MCF10A rerep 8.9µM
Cn1nc(C(F)(F)F)c(C(=O)Nc2ccc(F)cc2F)c1Sc1cccc(C(F)(F)F)c1	KB-V1 MDR tox 13µM, KB-3-1 cytotox inconclusive
CCN(CC)S(=O)(=O)c1cccc(-c2nnc(SCCOc3ccccc3)o2)c1	KB-V1 MDR tox 16.4µM, KB-3-1 cytotox inconclusive
O=C(c1ccccc1)c1nn(-c2ccc(Cl)cc2)cc1C(=O)c1cc2ccccc2oc1=O	KB-V1 MDR tox 7.31µM, KB-3-1 cytotox inconclusive, MCF10A rerep inconclusive
CC1CCN(S(=O)(=O)c2ccc(C(=O)NCc3cccnc3)cc2)CC1	KCNH2 WT inh -263
COc1ccc(CCC(=O)Nc2ccc(-c3noc(-c4ccc(OC)c(OC)c4)n3)cc2)cc1	KB-V1 MDR tox inconclusive, MCF10A rerep inconclusive
Cc1cc(OC(C)C(=O)NCC2CCC(C(=O)O)CC2)c2c(C)c(C)c(=O)oc2c1 (stereo unspecified)	MCF10A rerep inconclusive
CCCC(=O)NC(=S)Nc1ccc(C(C)=O)cc1	none
CCOc1cc(S(=O)(=O)NC2CC2)c(OCC)cc1-n1cnnn1	KB-V1 MDR tox 14.6µM
Cc1ccccc1-c1nnc(SC(C)C(=O)NC2CCCC2)o1 (stereo unspecified)	KB-V1 MDR tox 21µM
CCCC(=O)NC(=S)Nc1cccc(Cl)c1N1CCCC1	SW480 rerep inconclusive, MCF10A rerep 18.4µM
C[C@H](CO)N1C[C@H](C)[C@@H](CN(C)C(=O)Nc2ccccc2)Oc2c(NS(=O)(=O)c3cn(C)cn3)cccc2C1=O	MCF10A rerep inconclusive
CSC1=C(C#N)C(C)C2=C(CC(C)(C)CC2=O)N1 (stereo unspecified)	KB-V1 MDR tox 23.1µM, KB-3-1 cytotox inconclusive
Cc1ccc(S(=O)(=O)N2CCN(C(C)C(=O)NCC(C)c3ccccc3)CC2)cc1 (stereo unspecified)	none
CCOC(=O)C1=C(c2ccccc2)OC(N)=C(C#N)C1c1cccs1 (stereo unspecified)	KB-V1 MDR tox inconclusive
O=[N+]([O-])c1cccc(SSc2cccc([N+](=O)[O-])c2)c1	SW480 rerep 18.4µM, MCF10A rerep inconclusive
Clc1cccc(Nc2ncnc3ccc(Br)cc23)c1	KB-V1 MDR tox inconclusive
CC(C)Cc1nnc(NC(=O)CCC(=O)N2CC(C)CC(C)C2)s1 (stereo unspecified)	none
O=C(NCc1ccco1)c1ccc2ccccc2n1	none
Cc1ccc(-c2cc(C(=O)N/N=C/c3ccc(F)cc3)n[nH]2)o1	none
Cc1ccnc(NC(=O)c2ccccc2NC(=O)C(C)(C)C)c1	KB-V1 MDR tox 10.3µM, SW480 rerep 16.4µM, KB-3-1 cytotox inconclusive, MCF10A rerep 16.4µM
CC(C)[C@@H](NC(=O)OC(C)(C)C)c1cc(C(=O)c2c(-c3ccccc3)[nH]c3ccccc23)c(N)s1	KB-V1 MDR tox 23µM, KB-3-1 cytotox inconclusive (no result: KCNH2 3.1 block, SW480 rerep, MCF10A rerep, KCNH2 WT inh)
Cc1ccc2ncc3c(-c4ccccc4)nn(CC(=O)NC4CCCCC4)c3c2c1	KB-V1 MDR tox inconclusive (no result: KCNH2 3.1 block, SW480 rerep, MCF10A rerep, KCNH2 WT inh)
CCC(C)N(C(=O)c1csnn1)C(C(=O)NCc1ccc(F)cc1)c1ccco1 (stereo unspecified)	KB-V1 MDR tox 16µM
Cc1ccc(Cn2ccsc2=NC(=O)COC(=O)C(C)C)cc1	KB-3-1 cytotox 16µM
C/C(=N\N1C(=O)CSC1=S)c1ccc(Br)cc1	none
CC(CCc1ccccc1)NC(=O)c1ccc(NC(=O)c2cccc(Br)c2)cc1 (stereo unspecified)	KB-V1 MDR tox 2.06µM, SW480 rerep inconclusive, MCF10A rerep 18.4µM

Screening data deposited in PubChem BioAssay by National Center for Advancing Translational Sciences (NCATS).
